Design in all cases: scale not given: direction of the effect not stated beside the values
For assay [1], the target named is Protein translocase subunit SecA (Escherichia coli (strain K12)) (UniProt P10408). The assay is described as follows: Assay to Identify E. coli SecA ATPase Inhibitors. Format: functional. Particulars: 30 µM.
The target of assay [2] is T1, Ubiquitin-activating enzyme e1, putative (Leishmania donovani (strain BPK282A1)) (UniProt E9BSI1).
T1 sequence (whole entry): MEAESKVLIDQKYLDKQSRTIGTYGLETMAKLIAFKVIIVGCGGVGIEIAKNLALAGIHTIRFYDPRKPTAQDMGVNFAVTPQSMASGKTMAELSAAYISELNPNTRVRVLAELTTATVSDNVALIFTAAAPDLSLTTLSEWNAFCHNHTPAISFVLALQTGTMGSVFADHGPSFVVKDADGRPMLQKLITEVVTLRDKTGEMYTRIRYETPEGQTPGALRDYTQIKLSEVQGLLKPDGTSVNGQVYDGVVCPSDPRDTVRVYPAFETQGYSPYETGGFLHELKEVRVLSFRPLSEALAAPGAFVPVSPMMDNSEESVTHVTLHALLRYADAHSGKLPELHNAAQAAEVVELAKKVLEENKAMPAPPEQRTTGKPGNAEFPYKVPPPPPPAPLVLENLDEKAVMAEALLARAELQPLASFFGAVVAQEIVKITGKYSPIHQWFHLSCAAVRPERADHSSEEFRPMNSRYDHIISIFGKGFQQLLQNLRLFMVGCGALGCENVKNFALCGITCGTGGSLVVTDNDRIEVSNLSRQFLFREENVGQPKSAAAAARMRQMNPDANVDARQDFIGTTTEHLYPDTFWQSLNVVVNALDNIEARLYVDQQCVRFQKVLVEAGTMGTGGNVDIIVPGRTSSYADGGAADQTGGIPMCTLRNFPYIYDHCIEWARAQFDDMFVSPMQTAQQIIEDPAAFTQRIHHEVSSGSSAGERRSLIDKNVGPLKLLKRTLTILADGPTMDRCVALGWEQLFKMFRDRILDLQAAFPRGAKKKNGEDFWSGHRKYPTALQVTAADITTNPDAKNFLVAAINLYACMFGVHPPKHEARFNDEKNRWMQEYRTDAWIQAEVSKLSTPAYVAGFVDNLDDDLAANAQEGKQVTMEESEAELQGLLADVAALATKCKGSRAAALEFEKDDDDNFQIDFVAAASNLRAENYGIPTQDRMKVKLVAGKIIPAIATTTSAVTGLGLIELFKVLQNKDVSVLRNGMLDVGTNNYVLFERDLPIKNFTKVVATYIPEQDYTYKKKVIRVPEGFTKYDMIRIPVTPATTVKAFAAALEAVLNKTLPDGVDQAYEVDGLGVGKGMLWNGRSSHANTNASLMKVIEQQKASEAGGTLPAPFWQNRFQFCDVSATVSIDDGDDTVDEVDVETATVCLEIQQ
The assay can be described thus: Leishmania donovani Ubiquitin Activating Enzyme (LdE1). Format: functional. To be noted: 30 µM.

Assay [3] deals with T2, Aspartate--tRNA(Asp/Asn) ligase (Mycobacterium tuberculosis (strain ATCC 25618 / H37Rv)) (UniProt P9WFW3).
T2 sequence (whole entry): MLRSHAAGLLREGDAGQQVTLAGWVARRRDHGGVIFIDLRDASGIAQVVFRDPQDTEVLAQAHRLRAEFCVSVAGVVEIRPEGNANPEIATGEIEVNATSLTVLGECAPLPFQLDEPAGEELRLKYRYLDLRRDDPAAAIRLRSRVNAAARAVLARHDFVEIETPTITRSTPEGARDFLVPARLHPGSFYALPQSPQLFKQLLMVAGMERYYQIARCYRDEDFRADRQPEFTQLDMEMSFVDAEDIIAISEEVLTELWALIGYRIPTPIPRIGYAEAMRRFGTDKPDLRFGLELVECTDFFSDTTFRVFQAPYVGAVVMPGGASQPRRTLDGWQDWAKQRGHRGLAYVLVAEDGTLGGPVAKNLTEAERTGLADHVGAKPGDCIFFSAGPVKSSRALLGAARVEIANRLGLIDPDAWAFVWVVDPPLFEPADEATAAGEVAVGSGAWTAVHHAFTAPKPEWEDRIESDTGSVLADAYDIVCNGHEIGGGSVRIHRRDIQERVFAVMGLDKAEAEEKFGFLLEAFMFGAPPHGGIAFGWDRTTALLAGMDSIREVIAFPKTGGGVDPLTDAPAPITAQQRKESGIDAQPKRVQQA
The assay is described as follows: Assay for Asp RNA synthetase-1 from Mycobacterium tuberculosis. Format: functional. Particulars: 30 µM.

For assay [4], the target named is AMP-activated protein kinase, AMPK (Homo sapiens) (UniProt P54646+O43741+P54619+Q9UGJ0+Q9Y478+Q13131+Q9UGI9). The assay can be described thus: AMP-dependent Kinase enzyme assay. An in vitro enzyme assay that detects ADP turnover that is directly proportional to AMPK activity. This uses naive AMPK that is activated during the assay with MK-8722. To be noted: 30 µM. Format: functional.

In assay [5] the target is Sialic acid-binding Ig-like lectin 9 (Homo sapiens) (UniProt Q9Y336). The assay can be described thus: Hs-Siglec9 ALPHAscreen SOP 20170721. Particulars: 10 µM. A general note: In Alpha technology, singlet oxygen from a donor bead excites a nearby acceptor bead.
Sequence of Sialic acid-binding Ig-like lectin 9 (Homo sapiens) (Q9Y336 whole entry): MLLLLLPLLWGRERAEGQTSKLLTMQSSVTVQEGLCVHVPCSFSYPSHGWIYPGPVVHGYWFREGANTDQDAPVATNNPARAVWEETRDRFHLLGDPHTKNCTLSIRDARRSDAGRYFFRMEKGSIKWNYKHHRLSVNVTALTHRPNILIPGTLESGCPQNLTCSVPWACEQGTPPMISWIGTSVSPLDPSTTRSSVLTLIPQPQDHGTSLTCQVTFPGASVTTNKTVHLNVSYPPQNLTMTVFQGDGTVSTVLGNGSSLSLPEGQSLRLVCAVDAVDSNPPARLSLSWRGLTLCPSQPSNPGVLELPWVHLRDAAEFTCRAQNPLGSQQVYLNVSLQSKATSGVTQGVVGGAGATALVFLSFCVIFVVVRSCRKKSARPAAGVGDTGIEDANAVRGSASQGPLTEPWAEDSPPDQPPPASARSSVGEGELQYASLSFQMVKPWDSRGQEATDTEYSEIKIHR
In the next assay the test system is Trypanosoma cruzi. The assay is described as follows: Trypanosoma cruzi phosphomannomutase and mannose-1-phosphate guanylyltransferase assay. Particulars: 10 µM. Format: functional.
The target of assay [6] is T3, Arginase-2, mitochondrial (Homo sapiens) (UniProt P78540).
T3 sequence (whole entry): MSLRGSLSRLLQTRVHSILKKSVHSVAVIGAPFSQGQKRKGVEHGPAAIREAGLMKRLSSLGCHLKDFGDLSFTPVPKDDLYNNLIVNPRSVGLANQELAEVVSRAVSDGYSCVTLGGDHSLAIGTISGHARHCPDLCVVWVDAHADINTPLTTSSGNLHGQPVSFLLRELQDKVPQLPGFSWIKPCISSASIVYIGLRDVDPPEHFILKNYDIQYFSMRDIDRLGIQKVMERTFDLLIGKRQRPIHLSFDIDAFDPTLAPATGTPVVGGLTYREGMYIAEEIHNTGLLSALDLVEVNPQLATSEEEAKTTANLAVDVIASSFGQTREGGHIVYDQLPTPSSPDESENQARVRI
The assay is described as follows: in vitro enzyme assay to detect the production of urea directly proportional to the activity of Arginase II. Note: in the data most compounds retested in dose-response had high values. Format: functional. Particulars: 33.3 µM.

For assay [7], the target named is T4, Proteasome subunit beta (Trypanosoma cruzi) (UniProt O96673).
T4 sequence (whole entry): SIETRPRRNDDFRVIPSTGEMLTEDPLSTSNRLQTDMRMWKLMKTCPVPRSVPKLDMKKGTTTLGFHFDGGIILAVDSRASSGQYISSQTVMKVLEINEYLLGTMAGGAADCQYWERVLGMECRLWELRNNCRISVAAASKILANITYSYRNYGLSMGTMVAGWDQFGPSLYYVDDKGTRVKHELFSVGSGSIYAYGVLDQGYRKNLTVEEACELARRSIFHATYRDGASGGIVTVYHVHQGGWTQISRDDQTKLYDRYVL
The assay is described as follows: Trypanosoma cruzi proteasome chymotrypsin-like activity (TcProtChymo) assay. Note: in the data most compounds retested in dose-response had high values. Format: functional. Particulars: 9.37 µM.

A further assay is filed under the species Homo sapiens. The assay is described as follows: To identify inhibition of the IFN signalling (Jak-Stat) pathway via expression of an eGFP reporter gene under the control of an IFN-stimulated response element (ISRE) containing MxA promoter. Format: functional. To be noted: 30 µM. (In a reporter assay the amount or activity of a reporter protein is the signal.)

Assay [8] has as its target Shiga toxin 2 (Escherichia coli O157:H7) (UniProt P09385+P09386). The assay is described as follows: E. coli 0.157:H7 Shiga Toxin SOP - stx2 screening assay. Format: functional. To be noted: 30 µM.
Assay [9] deals with T5, Tyrosyl-tRNA synthetase, putative (Trypanosoma cruzi (strain CL Brener)) (UniProt Q4DSP6).
T5 sequence (whole entry): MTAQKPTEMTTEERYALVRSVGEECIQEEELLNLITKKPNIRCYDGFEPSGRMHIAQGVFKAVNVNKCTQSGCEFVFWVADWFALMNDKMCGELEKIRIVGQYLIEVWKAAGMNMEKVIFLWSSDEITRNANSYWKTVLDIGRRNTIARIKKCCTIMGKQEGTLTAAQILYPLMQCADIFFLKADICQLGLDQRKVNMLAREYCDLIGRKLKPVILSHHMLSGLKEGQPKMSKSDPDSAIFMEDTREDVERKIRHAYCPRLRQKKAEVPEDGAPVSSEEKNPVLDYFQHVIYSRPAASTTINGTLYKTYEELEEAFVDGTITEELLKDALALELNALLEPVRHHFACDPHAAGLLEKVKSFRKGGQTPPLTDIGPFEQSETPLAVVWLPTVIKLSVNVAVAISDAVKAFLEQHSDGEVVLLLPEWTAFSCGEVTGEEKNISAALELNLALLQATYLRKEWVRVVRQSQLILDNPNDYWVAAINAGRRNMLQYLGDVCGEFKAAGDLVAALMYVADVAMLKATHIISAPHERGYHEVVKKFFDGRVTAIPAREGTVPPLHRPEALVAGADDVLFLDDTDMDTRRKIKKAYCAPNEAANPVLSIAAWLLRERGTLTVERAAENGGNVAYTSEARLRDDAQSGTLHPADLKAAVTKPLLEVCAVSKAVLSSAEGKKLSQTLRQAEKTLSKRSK
The assay is described as follows: Trypanosoma cruzi tyrosyl tRNA synthetase (TcYRS) _High Tyrosine SOP. Note: in the data most compounds retested in dose-response had high values. Format: functional. Particulars: 30 µM.

The target of assay [10] is T5, Tyrosyl-tRNA synthetase, putative (Trypanosoma cruzi (strain CL Brener)). The assay can be described thus: Trypanosoma cruzi tyrosyl tRNA synthetase (TcYRS) SOP. Format: functional. To be noted: 30 µM.
The target in assay [11] is Chromo domain-containing protein 1 (Saccharomyces cerevisiae (strain ATCC 204508 / S288c) (Baker's yeast)) (UniProt P32657). The assay can be described thus: ScCHD-1 Enzyme Inhibition Assay. Note: in the data most compounds retested in dose-response had high values. Format: functional. To be noted: 30 µM.
Sequence of Chromo domain-containing protein 1 (Saccharomyces cerevisiae (strain ATCC 204508 / S288c) (Baker's yeast)) (P32657 whole entry, the tested form may be a part): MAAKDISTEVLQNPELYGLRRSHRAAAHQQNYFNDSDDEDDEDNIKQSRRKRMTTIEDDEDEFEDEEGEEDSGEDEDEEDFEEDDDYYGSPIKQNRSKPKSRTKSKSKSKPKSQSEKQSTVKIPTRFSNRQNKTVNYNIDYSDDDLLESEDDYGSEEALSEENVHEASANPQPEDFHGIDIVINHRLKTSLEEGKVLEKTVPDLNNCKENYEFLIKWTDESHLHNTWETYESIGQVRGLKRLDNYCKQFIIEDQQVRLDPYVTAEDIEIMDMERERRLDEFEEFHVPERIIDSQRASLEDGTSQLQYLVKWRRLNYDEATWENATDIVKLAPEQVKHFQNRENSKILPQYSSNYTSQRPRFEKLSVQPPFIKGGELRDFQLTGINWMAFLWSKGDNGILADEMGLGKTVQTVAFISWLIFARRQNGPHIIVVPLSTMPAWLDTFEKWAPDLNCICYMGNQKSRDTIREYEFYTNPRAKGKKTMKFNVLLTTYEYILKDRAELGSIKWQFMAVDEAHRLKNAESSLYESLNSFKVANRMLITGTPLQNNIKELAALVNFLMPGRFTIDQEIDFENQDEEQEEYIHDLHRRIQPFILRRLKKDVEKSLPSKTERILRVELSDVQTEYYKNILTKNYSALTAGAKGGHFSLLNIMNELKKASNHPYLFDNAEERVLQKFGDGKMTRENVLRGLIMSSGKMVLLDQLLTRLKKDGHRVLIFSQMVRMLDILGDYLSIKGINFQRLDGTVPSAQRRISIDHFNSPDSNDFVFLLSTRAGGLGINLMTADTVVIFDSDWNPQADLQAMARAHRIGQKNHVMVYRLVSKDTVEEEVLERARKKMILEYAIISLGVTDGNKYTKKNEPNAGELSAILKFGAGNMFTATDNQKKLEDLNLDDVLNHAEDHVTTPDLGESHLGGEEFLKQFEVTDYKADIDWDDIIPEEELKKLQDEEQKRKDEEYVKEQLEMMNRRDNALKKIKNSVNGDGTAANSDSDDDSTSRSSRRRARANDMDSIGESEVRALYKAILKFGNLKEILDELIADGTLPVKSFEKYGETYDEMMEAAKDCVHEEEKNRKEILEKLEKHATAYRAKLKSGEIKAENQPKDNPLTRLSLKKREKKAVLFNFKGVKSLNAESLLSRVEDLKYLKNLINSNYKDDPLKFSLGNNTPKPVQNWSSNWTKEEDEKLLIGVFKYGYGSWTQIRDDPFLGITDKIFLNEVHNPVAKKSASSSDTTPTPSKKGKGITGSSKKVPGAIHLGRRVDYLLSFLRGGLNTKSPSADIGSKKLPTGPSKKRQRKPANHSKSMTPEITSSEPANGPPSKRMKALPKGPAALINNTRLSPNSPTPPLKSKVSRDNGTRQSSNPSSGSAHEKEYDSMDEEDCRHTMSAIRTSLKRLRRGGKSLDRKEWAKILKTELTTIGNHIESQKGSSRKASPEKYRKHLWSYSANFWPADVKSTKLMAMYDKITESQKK

The text below walks through data of ChEMBL document CHEMBL3988442, “University of Dundee, Small-Polar-MMV Screening Library” (2021).

For some assays here: Potency and affinity values are given separately.

Sequence of Protein translocase subunit SecA (Escherichia coli (strain K12)) (P10408 whole entry): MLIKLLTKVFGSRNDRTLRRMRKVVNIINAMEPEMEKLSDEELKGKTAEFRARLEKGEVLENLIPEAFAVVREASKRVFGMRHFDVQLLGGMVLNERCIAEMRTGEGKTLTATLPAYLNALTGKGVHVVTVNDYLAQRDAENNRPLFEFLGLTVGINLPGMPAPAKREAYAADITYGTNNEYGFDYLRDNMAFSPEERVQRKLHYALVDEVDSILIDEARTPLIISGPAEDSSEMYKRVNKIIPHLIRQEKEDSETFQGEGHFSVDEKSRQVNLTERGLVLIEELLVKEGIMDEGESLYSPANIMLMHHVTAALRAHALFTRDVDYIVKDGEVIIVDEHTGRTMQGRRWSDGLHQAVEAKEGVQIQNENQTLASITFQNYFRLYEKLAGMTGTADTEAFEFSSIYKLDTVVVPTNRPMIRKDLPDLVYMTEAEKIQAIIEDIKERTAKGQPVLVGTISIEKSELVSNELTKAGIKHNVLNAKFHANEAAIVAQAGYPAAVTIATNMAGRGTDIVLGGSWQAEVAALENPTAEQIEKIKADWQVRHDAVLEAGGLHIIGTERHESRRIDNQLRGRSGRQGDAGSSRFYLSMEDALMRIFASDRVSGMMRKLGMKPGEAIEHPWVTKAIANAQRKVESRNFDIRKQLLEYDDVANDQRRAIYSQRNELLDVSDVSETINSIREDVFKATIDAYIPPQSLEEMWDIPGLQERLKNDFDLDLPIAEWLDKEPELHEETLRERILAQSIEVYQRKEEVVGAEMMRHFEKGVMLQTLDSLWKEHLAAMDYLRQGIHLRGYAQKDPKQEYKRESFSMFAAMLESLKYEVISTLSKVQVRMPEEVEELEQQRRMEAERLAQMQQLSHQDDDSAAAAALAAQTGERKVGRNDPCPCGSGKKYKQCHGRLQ

For the compound `CCc1nnc(C(C)N2CCCN(C(=O)Oc3ccccc3)CC2)o1` (stereo not given), the Percent Effect in assay [1] was -1.28%; in assay [2], 15.8%; in [3], -3.35%; in assay [4], 0.0863%; in [5], -6.34%; in the assay with Trypanosoma cruzi it was -6.72%. Further, the Percent Effect is -3.55% in assay [6]; 12.6% in assay [7]; 3.97% in the assay listed under Homo sapiens; -15.6% in [8]; 2.13% in [9]; 5.2% in [10]. In assay [11], the Percent Effect is -5.08%.
Regarding `COc1cc(OC)c(C2SCC(=O)Nc3n[nH]cc32)cc1OC` (stereo not given), the Percent Effect in assay [1] was -4.64%; in [2] it was 5.26%; in [3], 10.6%; in assay [4], 15.2%; in assay [5], 0.428%; in the assay on Trypanosoma cruzi it was -0.682%. Besides, the Percent Effect in assay [6] was -7.1%; in assay [7], 9.11%; in the assay filed under Homo sapiens, 20.6%; in assay [8], 10.6%; in assay [9] it was 2.13%; in [10], 2.6%. In assay [11], the Percent Effect is -1.49%.
Take `O=C1NC2(CCNCC2)CC1c1cccnc1` (stereo not given): the Percent Effect in assay [1] was -0.858%; in assay [2] it was 10.7%; in [3] it was -1.51%; in assay [4], 15.3%; in assay [5] it was -10.1%; in the assay with Trypanosoma cruzi, -6.89%. Further, the Percent Effect was 2.1% in assay [6]; 8.55% in assay [7]; 13.1% in the assay listed under Homo sapiens; -1.63% in assay [8]; 4.25% in assay [9]; 8.97% in [10]. For the same compound, the Percent Effect in [11] was -2.26%.
In the case of `CNC(=O)c1ccc2c(c1)C1(CCN(CC(C)C)CC1)C(=O)N2`, the Percent Effect in assay [1] was -7.23%; in [2] it was 5.41%; in assay [3], 3.94%; in assay [4], -0.561%; in [5] it was -0.632%; in the assay on Trypanosoma cruzi it was -4.2%. The Percent Effect was determined as 0.248% in [6]; 3.52% in [7]; 3.77% in the assay listed under Homo sapiens; 7.05% in [8]; 4.3% in [9]; 11.1% in assay [10]. Also, the Percent Effect in [11] was -2.94%.
As for `C[C@H]1C[C@@H]2CCN(Cc3ccccn3)C[C@H]2O1`, the Percent Effect is -1.13% in assay [1]; 0% in assay [2]; -1.48% in assay [3]; 92% in assay [4]; -0.495% in [5]; 1.27% in the assay with Trypanosoma cruzi. Moreover, the Percent Effect in [6] was 1.59%; in assay [7], 10.5%; in the assay listed under Homo sapiens, 7.67%; in assay [8], -4.58%; in assay [9] it was -2.16%; in assay [10] it was -5.13%. In addition, the Percent Effect in assay [11] was -8.15%.
